From PubChem BioAssay
USP1-UAF1 inh: inhibitors of human USP1/UAF1 deubiquitinase; O94782; recombinant USP1/UAF1, Ub-Rhodamine cleavage fluorescence; Potency, µM (titrated, usually from 57.1 µM), for the others: top-dose activity change, negative = inhibition, most hits filed as inhibitors; 390,000 compounds, 0.23% hits; also: potency is read from the fitted curve at half-maximal effect; % is scaled to controls: 0 for no effect and ±100 for the full control effect; nearly all actives have a fitted effect of over 60% in size
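High-throughput fluorogenic screen: 1nM USP1/UAF1 complex, Ub-Rho substrate 150nM final, 50mM HEPES pH 7.8 with 0.5mM EDTA, 0.1 mg/ml BSA, 1mM TCEP and 0.01% Tween-20.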
PLK1 PBD inh: blocks phosphopeptide binding to human PLK1 polo-box domain; Plk1 PBD binding of FITC phosphopeptide, fluorescence polarization; 360,000 compounds, 2.8% hits; Potency, µM, without a hit: max response, negative = inhibition, most hits filed as inhibitors; P53350; also: potency is read from the fitted curve at half-maximal effect; series mostly up to about 57 µM; % is scaled to controls: 0 for no effect and ±100 for the full control effect; nearly all actives have a fitted effect of over 65% in size
Target sequence (P53350 whole entry, looked up, the tested form may be a part): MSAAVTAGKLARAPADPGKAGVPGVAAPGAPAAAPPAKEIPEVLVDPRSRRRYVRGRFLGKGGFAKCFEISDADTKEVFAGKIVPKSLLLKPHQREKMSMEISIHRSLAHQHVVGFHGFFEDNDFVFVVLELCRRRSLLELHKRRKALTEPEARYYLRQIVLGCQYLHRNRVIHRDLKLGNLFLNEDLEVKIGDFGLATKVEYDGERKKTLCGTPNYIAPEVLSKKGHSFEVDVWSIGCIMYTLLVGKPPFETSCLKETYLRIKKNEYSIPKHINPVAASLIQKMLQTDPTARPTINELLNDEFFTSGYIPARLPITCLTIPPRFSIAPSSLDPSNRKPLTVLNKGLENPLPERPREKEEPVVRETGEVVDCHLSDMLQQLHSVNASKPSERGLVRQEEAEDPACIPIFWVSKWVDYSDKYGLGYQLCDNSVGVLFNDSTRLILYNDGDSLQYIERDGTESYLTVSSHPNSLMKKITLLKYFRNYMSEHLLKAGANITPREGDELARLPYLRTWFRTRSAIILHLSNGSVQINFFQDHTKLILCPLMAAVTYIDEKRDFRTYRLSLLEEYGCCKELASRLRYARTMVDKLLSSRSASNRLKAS
USP2a inh: USP2a (human) protease inhibition; Potency, µM (titrated, usually from 38.3 µM), for inactives: at the highest dose activity change, negative = inhibition, usual class: inhibitors; O75604; USP2 core, Ub-CHOP2 coupled fluorogenic reporter, 485/531; 330,000 compounds, 0.01% hits; AID 463254;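 also: potency is read from the fitted curve at half-maximal effect; plate controls were DMSO wells for no effect and full inhibition by NEM control for full effect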
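Cell-free coupled assay: 10nM USP2 core preincubated 30min RT with compound in Tris-HCl pH 8.0/CaCl2/CHAPS buffer, then 25nM Ub-CHOP2 and 25nM reporter substrate; fluorescence (Ex 485/Em 531) read after 60min RT, normalized to NEM inhibition, concentration-response curves fitted.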
VDR inhibitor: inhibitors of human vitamin D receptor | P11473 | VDR-SRC2-3 peptide fluorescence polarization, 2 h | Potency, µM, for the others: max response, negative = inhibition, most hits filed as inhibitors | 400,000 compounds, 0.93% hits | AID 504847; also: potency is read from the fitted curve at half-maximal effect; % is scaled to controls: 0 for no effect and ±100 for the full control effect
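Measured by FP: displacement of SRC2-3 coactivator peptide from VDR by library compounds, following a two-hour ambient incubation.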
FBPA coupling cs: coupling enzyme interference in Giardia aldolase counter-screen; coupling enzyme system counterscreen, AmpLite Red fluorescence; 290,000 compounds, 0.67% hits; AID 2472; activity change, negative = inhibition, % at 58.2 µM, hits read low; in the data active = activity change below about -30%; also: % is scaled to controls: 0 for no effect and ±100 for the full control effect
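Compounds tested against the coupling enzymes alone at 57.5 uM final; readout was AmpLite Red fluorescence (525/598 nm) after 20 min at RT.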
GALK inhibitor: blocks human galactokinase activity. AID 1868. P51570. 270,000 compounds, 0.007% hits. Potency, µM (series often up to 57.5 µM), inactives show top-dose activity change, negative = inhibition, usual class: inhibitors. Purified GALK, Kinase-Glo residual ATP luminescence; also: potency is read from the fitted curve at half-maximal effect; % is scaled to controls: 0 for no effect and ±100 for the full control effect
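Quantitative HTS: GALK 5 nM, ATP 35 uM, galactose 100 uM, 1 h room temperature, then luciferase-based ATP detection.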
USP1 UbRho: validation of human USP1/UAF1 inhibitors; 50 compounds, 50% hits; Potency, µM (highest dose often 56.8 µM), without a hit: at the highest dose activity change, negative = inhibition, hits mostly inhibitors; shares compounds with VDR inhibitor; Ub-Rhodamine cleavage, fluorescence kinetic read
VDR confirm: confirmation of human vitamin D receptor inhibitors; shares compounds with VDR inhibitor; VDR-coactivator inhibition assay, qHTS confirmation; Potency, µM, hits mostly inhibitors; 840 compounds, 89% hits; also: potency is read from the fitted curve at half-maximal effect
VDR FP: confirmation of human VDR-coactivator binding inhibitors, fluorescein label; 840 compounds, 48% hits; AID 602200; Potency, µM (top dose mostly 57.1 µM), inactives show at the top dose activity change, negative = inhibition, actives largely listed as inhibitors; VDR-coactivator binding, fluorescein fluorescence polarization; shares compounds with VDR inhibitor; also: potency is read from the fitted curve at half-maximal effect
VDR bla reporter: confirmation of human vitamin D receptor inhibitors in reporter cells; 840 compounds, 23% hits; Potency, µM (series often up to 46.1 µM), for the others: top-dose activity change, negative = inhibition, usual class: inhibitors; VDR beta-lactamase reporter cells, FRET ratio; cells co-treated with VDR agonist LG190178; shares compounds with VDR inhibitor; AID 602202; also: potency is read from the fitted curve at half-maximal effect; % is scaled to controls: 0 for no effect and ±100 for the full control effect
VDR cytotox: cell toxicity, VDR inhibitor hit counter-screen; cytotoxicity counter-screen, cell viability, qHTS; 840 compounds, 18% hits; shares compounds with VDR inhibitor; AID 602204; Potency, µM (series often up to 48.3 µM), for the others: at the top dose activity change, negative = cytotoxicity, hits mostly cytotoxic;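 also: potency is read from the fitted curve at half-maximal effect; plate controls were DMSO for no effect and high-concentration cycloheximide for full effect; nearly all actives have a fitted effect of over 75% in size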
The depositor's hits bear a star; ? = inconclusive; nt = no result shown. Hits are enriched below; roughly 3.2% of the tested compounds scored in any of these assays. Unless noted, calls follow the shape of the dose curve; as a rule, active = well fitted curve in the direction sought with a large enough effect; inconclusive = small, poorly fitted or top-dose-only effect, or another doubt; inactive = no such curve, though single readings can be large; an effect the other way counts as inactive or inconclusive.

SMILES	USP1-UAF1 inh	PLK1 PBD inh	USP2a inh	VDR inhibitor	FBPA coupling cs	GALK inhibitor	VDR confirm	VDR FP	VDR bla reporter	VDR cytotox	others
Cc1c(C)c2ccc(OC(C)C(=O)NC3CC(C)(C)NC(C)(C)C3)cc2oc1=O (stereo unspecified)	-15%	-8%	-2%	2%	nt	0%	nt	nt	nt	nt
O=C(CCS(=O)(=O)c1nc(-c2cccs2)cc(C(F)(F)F)n1)Nc1ccc(Br)cc1	9%	nt	nt	14µM*	nt	nt	3.5*	4µM*	?	?
COc1cccc(/C=C/C(=O)c2cccc([N+](=O)[O-])c2)c1OC	-33%	?	-1%	8.9µM*	0	4%	3.8*	3.2µM*	?	?
O=C1NN(c2ccccc2)C(=O)/C1=C\c1cccc(OC(=O)c2cccs2)c1	?	1.5µM*	4%	50µM*	5	-7%	8.4*	?	?	?
CC(CN1CCCC1)OC(=O)Cc1ccc(Cl)cc1 (stereo unspecified)	1%	-11%	0%	-5%	0	-3%	nt	nt	nt	nt
CN(C)S(=O)(=O)c1ccc(C(=O)/C=C/c2cccnc2)cc1	-15%	-3%	1%	20µM*	1	13%	?	?	21%	?
CC(=O)Nc1cccc(NC(=O)Nc2ccc(C)c(Cl)c2)c1	-12%	-3%	1%	2%	-1	0%	nt	nt	nt	nt
CCN(CC)c1ccc(NC(=O)c2ccccc2Br)cc1S(=O)(=O)Nc1ccccc1OC	-16%	1.5µM*	-1%	22µM*	1	-2%	3*	2.8µM*	22%	23%
COc1cccc(C(=O)Oc2ccccc2/C=C\C(=O)c2cc3ccccc3o2)c1	-12%	-13%	5%	?	-4	0%	2.8*	3.2µM*	?	-22%
O=C(NCc1cccs1)c1cc(-c2ccccc2)on1	6%	-7%	0%	1%	0	1%	nt	nt	nt	nt
CN(C(=O)c1cccc(NC(=O)Cc2cccc(NC(=O)C3CCCN(C(=O)CCc4ccccc4)C3)c2)c1)C1CCC1 (stereo unspecified)	-18%	-9%	nt	-16%	nt	nt	nt	nt	nt	nt
CCc1ccc(NC(=O)Cc2ccc(OC)cc2)cc1	nt	nt	2%	nt	-1	3%	nt	nt	nt	nt
CN(C)CCN(C(=O)CCS(=O)(=O)c1ccccc1)c1nc2cc3c(cc2s1)OCO3	-2%	-15%	-4%	1%	nt	9%	nt	nt	nt	nt
Nc1c(N2CCCC2)cc(Cl)c2nonc12	16µM*	21µM*	2%	?	-34*	2%	5*	2.8µM*	3%	7%
CCC(=O)OCCNc1cc(Sc2nccn2C)c2nonc2c1[N+](=O)[O-]	-14%	2.1µM*	3%	32µM*	-1	-2%	21*	?	?	15µM*
CCc1ccc(NCc2cc3ccc(OC)cc3n(CC(=O)Nc3ccc(C(C)C)cc3)c2=O)cc1	-19%	nt	nt	-7%	nt	nt	nt	nt	nt	nt
NC(=O)c1ccc2c(c1)S(=O)(=O)c1ccccc1C2=O	-23%	-1%	4%	-25%	2	1%	nt	nt	nt	nt
CCOC(=O)/C(=C\c1ccc(Cl)cc1)c1nc2sc(C)c(C)c2c(=O)[nH]1	-21%	7.5µM*	0%	25µM*	2	0%	5.3*	?	?	15µM*
CN(C)c1ccc(C=c2c3ccccc3n3c2c2c([n+]3C)CCCC2)cc1	-14%	-26%	nt	43%	nt	nt	nt	nt	nt	nt
CCCCC(=O)N(C)c1c(CC)nc2c(OCCOc3ccc(F)cc3)cccn12	nt	-4%	nt	nt	nt	nt	nt	nt	nt	nt
CCOc1ccc(C(=O)Nc2ccc(S(=O)(=O)N3CCCCC3c3cccnc3)cc2)cc1 (stereo unspecified)	?	nt	nt	-5%	nt	nt	nt	nt	nt	nt
Cc1cc(N2CCOCC2)ccc1/C=C\[N+](=O)[O-]	-7%	13µM*	-1%	28µM*	2	nt	6.7*	43%	?	16µM*
COc1ccccc1NS(=O)(=O)c1cc(NC(=O)c2cccs2)ccc1N1CCCC1	-28%	5.3µM*	3%	22µM*	0	1%	6*	?	10%	0%
CC1=C(C#N)C(=O)NC(=O)/C1=C\c1ccc(-c2cc(C)c(C)cc2[N+](=O)[O-])o1	?	4.7µM*	-1%	25µM*	1	-2%	10*	8.9µM*	-7%	8%
CCc1nnc(NC(=O)c2nc(S(=O)(=O)Cc3cccc(C)c3)ncc2Cl)s1	-14%	27µM*	4%	13µM*	5	-3%	3*	?	5.8µM*	?
SMILES	USP1-UAF1 inh	PLK1 PBD inh	USP2a inh	VDR inhibitor	FBPA coupling cs	GALK inhibitor	VDR confirm	VDR FP	VDR bla reporter	VDR cytotox	others
Cc1cccc(CS(=O)(=O)c2ncc(Cl)c(C(=O)Nc3nnc(C(C)C)s3)n2)c1	-20%	?	3%	8.9µM*	nt	3%	6*	3.5µM*	8.2µM*	13µM*
CCOC(=O)COc1ccc(Br)cc1/C=C\c1[nH]c(=O)[nH]c(=O)c1[N+](=O)[O-]	-24%	-20%	0%	22µM*	8	-7%	4.2*	3.2µM*	?	?
OCCN1CCN(CC/C=C2/c3ccccc3Sc3ccc(C(F)(F)F)cc32)CC1	-30%	-2%	-5%	?	-8	nt	nt	nt	nt	nt	USP1 UbRho=?
COc1ccc([N+](=O)[O-])c(S(=O)(=O)c2ccccc2)n1	-16%	9.5µM*	-1%	32µM*	1	14%	15*	?	18µM*	16µM*
O=C(Nc1ccc2c(c1)OCCO2)C1c2ccccc2OCC(=O)N1Cc1ccc2c(c1)OCO2 (stereo unspecified)	nt	-4%	nt	nt	nt	nt	nt	nt	nt	nt
O=[N+]([O-])c1ccc(C2=Nn3c(Cn4nnc5ccccc54)nnc3SC2)cc1	-6%	5.3µM*	1%	?	0	3%	?	8.9µM*	-1%	?
